eIF4H inh – human eIF4H binding inhibitors, primary screen, translation initiation inhibitor project, biochemical, uHTS, fluorescence polarization; eIF4H fluorescence polarization binding assay; inhibition, % at 35 µM; 290,000 compounds, 0.94% hits;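 also: calls also rest on retests at 20 µM and on dose response follow-up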
PABP FP inh – PABP poly(A) RNA binding inhibitors, primary screen, biochemical, fluorescence polarization, uHTS; Polyadenylate-binding protein 1 (Homo sapiens), P11940; inhibition, % at 35 µM; 290,000 compounds, 1% hits;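 also: calls also rest on retests at 20 µM and on dose response follow-up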
MLLE-PAM2 inh – inhibitors of PABP1 MLLE–PAM2 peptide binding, primary screen, biochemical, fluorescence polarization, FITC-PAM2, GST-MLLE; AID 588489, 2011; Polyadenylate-binding protein 1 (Homo sapiens), P11940; 360,000 compounds, 0.36% hits; inhibition, % at 20 µM; in the data active = inhibition above about 35%, passing the limit was not always enough;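 also: plate controls were DMSO wells with GST-MLLE for no effect and wells lacking GST-MLLE protein for full effect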
GRK2 inh – compounds blocking aptamer binding on GRK2 – biochemical, human GRK2, bead flow cytometry, HTS, primary screen; FAM-aptamer displacement from GRK2; AID 488847, 2010; 330,000 compounds, 0.59% hits; inhibition of aptamer binding, % at 10 µM;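 active = inhibition of aptamer binding above 40%, roughly 3 SD of noise, on plates passing a quality check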;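 also: median bead fluorescence of bound FAM aptamer so fluorescent compounds give negative values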
PERK inh – block of dimerizer-induced PERK translation repression, primary screen, PERK inhibitor project, CHO PERK-DD cells, SEAP luminescence, HTS. Eukaryotic translation initiation factor 2-alpha kinase 3 (Homo sapiens), Q9NZJ5. CHO PERK-DD fusion, SEAP luminescence translation reporter. inhibition, % at 5.6 µM. 220,000 compounds, 0.17% hits. AID 1416, 2008;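 active = inhibition above the mean inhibition of all tested compounds plus 3 SD, set separately per screening campaign, cut at about 2.9% in these data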;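 also: PERK kinase domain activated by AP20187 dimerizer at 100 nM; 0% = DMSO with dimerizer and 100% = rapamycin at 8.4 µM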
Target sequence (Q9NZJ5 whole entry, looked up, the tested form may be a part): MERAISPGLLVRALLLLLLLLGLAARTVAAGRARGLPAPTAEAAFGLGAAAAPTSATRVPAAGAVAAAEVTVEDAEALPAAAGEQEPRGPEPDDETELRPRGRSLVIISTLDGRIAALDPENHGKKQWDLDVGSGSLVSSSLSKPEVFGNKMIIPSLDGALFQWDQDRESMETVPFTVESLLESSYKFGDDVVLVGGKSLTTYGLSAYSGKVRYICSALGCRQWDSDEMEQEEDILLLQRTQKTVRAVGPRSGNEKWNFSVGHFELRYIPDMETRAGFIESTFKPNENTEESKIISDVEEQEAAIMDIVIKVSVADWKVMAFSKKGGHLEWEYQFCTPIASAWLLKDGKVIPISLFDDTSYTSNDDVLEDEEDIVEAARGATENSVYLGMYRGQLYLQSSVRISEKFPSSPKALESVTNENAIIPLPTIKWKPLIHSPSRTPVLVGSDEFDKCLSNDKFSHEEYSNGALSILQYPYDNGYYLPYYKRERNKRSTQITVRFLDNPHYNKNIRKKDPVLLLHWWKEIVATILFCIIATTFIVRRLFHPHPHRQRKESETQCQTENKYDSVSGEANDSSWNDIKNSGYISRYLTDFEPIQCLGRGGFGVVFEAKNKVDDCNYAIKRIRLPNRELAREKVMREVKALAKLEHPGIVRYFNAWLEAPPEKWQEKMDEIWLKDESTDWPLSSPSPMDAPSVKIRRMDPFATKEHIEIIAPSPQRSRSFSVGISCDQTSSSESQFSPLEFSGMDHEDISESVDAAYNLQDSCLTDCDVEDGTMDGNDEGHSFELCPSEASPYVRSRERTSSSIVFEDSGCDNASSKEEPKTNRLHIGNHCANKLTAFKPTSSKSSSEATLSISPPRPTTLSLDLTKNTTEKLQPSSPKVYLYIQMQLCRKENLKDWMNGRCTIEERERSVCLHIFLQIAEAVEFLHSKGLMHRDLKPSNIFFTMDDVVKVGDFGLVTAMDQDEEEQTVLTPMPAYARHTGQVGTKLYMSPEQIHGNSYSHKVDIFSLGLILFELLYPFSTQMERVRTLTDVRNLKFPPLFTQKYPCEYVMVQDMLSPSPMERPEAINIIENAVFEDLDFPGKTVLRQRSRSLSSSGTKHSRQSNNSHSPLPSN
GRK2 inh confirm – GRK2 aptamer-displacing inhibitors, retest, confirmation, biochemical, cherry pick 1, bead flow cytometry; shares compounds with GRK2 inh; bead-bound GRK2, FAM-aptamer displacement; aptamer displacement, % at 10 µM; 2,000 compounds, 4% hits;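 active = aptamer displacement above 40%, near three times the noise of non-fluorescent compounds, on plates passing quality checks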;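 also: negative values mostly reflect intrinsic compound fluorescence rather than true enhancement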
Aptamer quench – quenches fluorescent RNA aptamer, GRK2 hit artifact | Fluorescent RNA aptamer beads, quenching, flow cytometry; active compounds read high | shares compounds with GRK2 inh | fluorescence change (kMESF span), kMESF (no concentration beside the values) | 110 tested, under 10 active;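 active = compounds whose bead fluorescence drops by more than 37 kMESF across the dose range, marking them as dye quenchers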
Aptamer quench SP – quenches fluorescent RNA aptamer, GRK2 hit artifact | shares compounds with GRK2 inh | Carboxyfluorescein RNA aptamer on beads, flow cytometry quenching; active compounds read low | fluorescence response (% of DMSO), % at 10 µM | 2,000 tested, under 10 active;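 active = compounds that quench the bead-bound fluorescent RNA probe, cutting fluorescence to under half of the solvent control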;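 also: counterscreen run without GRK2 so only probe quenching by compound is measured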
GRK2 confirm 2 – GRK2 aptamer-displacing inhibitors, hit retest, confirmation, biochemical, cherry pick 2, bead flow cytometry; shares compounds with GRK2 inh; bead-bound GRK2, FAM-aptamer displacement; inhibition of aptamer binding, % at 10 µM; 360 tested, under 10 active; AID 504782, 2011;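 active = inhibition of aptamer binding above 40%, about triple the noise seen with nonglowing compounds, on plates passing quality control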;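 also: negative values mostly come from compounds that fluoresce themselves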
FAM quench CP2 – counter-screen for GRK2 binding hits: quenchers of fluorescent RNA aptamer | fluorescence response vs DMSO, % at 10 µM | carboxyfluorescein RNA aptamer beads, flow cytometry quenching; active compounds read low | 360 tested, under 10 active | shares compounds with GRK2 inh;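 active = response vs DMSO under 50%, meaning signal dropped by over half, treated as fluorescence quencher; inconclusive = no clear call, values can overlap the other calls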;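 also: labelled aptamer on streptavidin beads without GRK2 as a quench counter-screen; 100% = bead fluorescence of DMSO wells and lower means quenching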
FAM quench DR – quenchers of FAM-labeled RNA aptamer fluorescence, dose response, artefact control for GRK2 aptamer binding project, biochemical, powder set 1, flow cytometry. fluorescence ratio to DMSO, % at 11.1 µM. shares compounds with GRK2 inh. Bead-bound FAM RNA aptamer fluorescence quenching; active compounds read low. 35 tested, under 10 active. AID 588496, 2011;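 active = compounds that dim the fluorescent label, raw bead signal shifting by over 33 units between lowest and highest dose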
* marks the source's active call; other numbers are inactive results; ? = inconclusive; / = no result shown. An excerpt weighted towards active compounds, which were near 1.9% of everything screened. Unless noted, no rule for the calls is given here.

SMILES | eIF4H inh | PABP FP inh | MLLE-PAM2 inh | GRK2 inh | PERK inh | GRK2 inh confirm | Aptamer quench SP | others
CCOC(=O)CSc1nc(C)cc(=O)[nH]1 | -1.9 | -4.3 | 22.8 | 1.0 | 1.9 | / | /
CCOc1ccc(OCCOCCN2CCOCC2)cc1 | 34.1 | -2.9 | 3.3 | 3.0 | -0.1 | / | /
CCn1c(SC(C)C(=O)O)nc2sc3c(c2c1=O)CCC3 (stereo not drawn) | 92.8 | 3.5 | -19.9 | 68.0* | 0.8 | 5.2 | 99.9 | GRK2 confirm 2=9.0;FAM quench CP2=101.0
COc1ccccc1C1c2[nH]c3ccccc3c2C[C@H]2C(=O)N(C3CCN(Cc4ccccc4)CC3)CC(=O)N12 (stereo partly drawn) | -2.3 | -5.7 | -11.2 | 0.0 | / | -28.6 | 97.4
CCOC(=O)c1c(NC(=O)COC(=O)Cc2n[nH]c(=O)c3ccccc23)sc(C(=O)NC)c1C | / | / | 3.0 | 29.0 | / | / | /
CCOC(=O)CNC(=O)c1sc(NC(=O)c2ccccc2F)nc1C | 6.1 | 6.6 | 6.9 | 59.0* | 0.6 | 0.9 | 113.2
CC1CCCC(NC(=O)COC(=O)c2cc(S(=O)(=O)N3CCOCC3)ccc2F)C1C (stereo not drawn) | / | / | -0.4 | 60.0* | / | 0.8 | 101.5
COc1ccc(OC)c(CNC(=O)c2ccc(C)c(NC(=O)C3=C(C)OCCS3)c2)c1 | 5.6 | -4.0 | 8.1 | 0.0 | / | -0.4 | 101.0
COc1ccc(OC)c(NC(=O)CCS(=O)(=O)c2cc3c(cc2C)NC(=O)CO3)c1 | -19.7 | 11.2 | 3.9 | 0.0 | / | / | / | GRK2 confirm 2=-3.3;FAM quench CP2=106.0
Cn1c(CCC(N)=O)nnc1SCC(=O)Nc1ccccc1C(=O)NC1CC1 | / | / | 6.0 | 75.0* | / | -16.7 | 98.3
COc1ccc(CC(=O)NCc2cccc(Cl)c2)cc1S(=O)(=O)N1CCOCC1 | / | / | 3.0 | / | / | / | /
C=CCN1C(=O)C2(OCCCO2)c2cc(Cl)ccc21 | -2.9 | 10.4 | 0.6 | 1.0 | / | / | /
O=C(CCSCCC(=O)NCc1ccccc1)NCc1ccccc1 | -0.8 | 0.1 | 3.3 | 87.0* | 1.6 | 1.2 | 100.6
O=C(CSc1nncs1)N1CCN(C(=O)c2ccco2)CC1 | / | / | -4.0 | 81.0* | / | -0.8 | 99.8
COc1ccc(OC)c(Nc2nc(NCc3ccco3)c3ccccc3n2)c1 | 1.7 | -10.1 | -2.7 | 46.0* | / | -1.6 | 96.7
Cc1cc2ccccc2n1CCNC(=O)c1cccs1 | 41.7* | 63.7* | 13.8 | 98.0* | 1.5 | 80.6* | 88.2 | Aptamer quench=27.9;FAM quench DR=100.0
COCC(=O)NCc1ccc2c(c1)cc(C)n2C | 28.5 | 4.4 | 34.1 | 20.0 | 0.4 | / | /
C=CCn1c(C)cc(-c2csc(N)n2)c1C | ? | ? | 28.3 | 0.0 | -0.9 | / | /
COc1ccc(CC(=O)NCCN2CCOCC2)cc1 | -8.0 | -2.5 | 4.8 | 32.0 | / | 3.3 | 100.6
O=C(NCc1ccccc1)Nc1cccn(Cc2ccccc2)c1=O | 3.0 | -3.4 | 9.9 | 57.0* | -0.7 | / | / | GRK2 confirm 2=5.8;FAM quench CP2=101.0
COCCn1c(SCC#N)nnc1-c1ccc([N+](=O)[O-])cc1 | 0.9 | 9.0 | -1.8 | 2.0 | 0.8 | / | /
CCOc1cc(N2CCOCC2)c(OCC)cc1NC(=O)CCS(=O)(=O)c1ccc(Cl)cc1 | 2.5 | 0.8 | -4.1 | 4.0 | -0.1 | / | /
Cn1c(SCC(=O)Nc2ccc(NC(=O)c3ccccc3)cc2)nnc1-c1ccncc1 | -4.5 | 0.1 | 6.0 | 62.0* | / | -1.6 | 98.7
COc1ccc(S(=O)(=O)N(C)C[C@H]2Oc3ncc(Br)cc3C(=O)N([C@@H](C)CO)C[C@@H]2C)cc1 | / | / | 6.8 | / | / | / | /
O=[N+]([O-])c1ccccc1/C=C/C=N/n1c(-c2cc(-c3ccccc3)n[nH]2)n[nH]c1=S | 41.7 | -6.4 | -119.3 | 69.0* | 1.9 | 11.3 | 99.1
SMILES | eIF4H inh | PABP FP inh | MLLE-PAM2 inh | GRK2 inh | PERK inh | GRK2 inh confirm | Aptamer quench SP | others
C/C(Cn1nnc2ccccc21)=N\OC(=O)c1ccccc1C | 0.1 | 12.9 | 8.6 | 75.0* | -0.7 | -17.5 | 95.8
Cc1ccccc1-n1c(=O)n(Cc2ccco2)c(=O)c2[nH]cnc21 | -8.3 | -5.4 | -5.4 | 22.0 | / | / | /
CC(C)CC1NC(=O)N(CC(=O)Nc2ccc(-c3ccccc3)cc2)C1=O (stereo not drawn) | / | / | -5.0 | 0.0 | / | / | /
Cc1ccc2c(c1)C(c1ccc(N3CCOCC3)cc1)=NNC(c1cccs1)=N2 | -5.7 | 3.3 | -24.0 | 100.0* | 0.0 | 2.4 | 96.9
O=C(CCOc1ccccc1)Nc1ccnn1C1CCN(C(=O)CCC(F)(F)F)CC1 | / | / | 5.5 | 98.0* | / | 0.0 | 97.9
COc1ccc(CCn2c(=N)c(C(=O)NCc3ccco3)cc3c(=O)n4ccccc4nc32)cc1OC | / | / | -1.8 | / | / | / | /
Cc1cc(C(=O)Nc2ccc3c(c2)OCO3)no1 | 9.2 | 5.8 | 5.5 | 0.0 | / | / | /
C=CCC[C@@H](Cc1ccc(F)cc1)C(=O)OC[C@@H](Cc1ccccc1)NC(=O)[C@@H](CC=C)CC(=O)N[C@@H](CO)Cc1ccccc1 | / | / | 7.2 | 0.0 | / | / | /
Cc1cc(C)n2nc(C(=O)OCC(=O)c3cc(C)n(C)c3C)nc2n1 | 62.5* | 44.1 | 8.1 | 41.0* | 2.3 | 26.1 | 99.7
CCC(=O)N1c2ccc(S(=O)(=O)CCC(=O)Nc3ccc(OC)cc3OC)cc2CC1C (stereo not drawn) | 1.8 | 1.2 | 7.1 | 5.0 | / | / | / | GRK2 confirm 2=-29.2;FAM quench CP2=102.0
Cc1n[nH]c(=S)n(NC(=O)CC(=O)Nn2c(=S)[nH]nc(C)c2=O)c1=O | 21.6 | 5.1 | 28.9 | 0.0 | -1.1 | / | /
CN(CC(=O)Nc1ccccc1Cl)C(=O)Cn1cc(C(F)(F)F)ccc1=O | / | / | -9.7 | 65.0* | / | 0.3 | 96.1
COc1ccc(NC(=O)COC(=O)CNS(=O)(=O)c2ccccc2)cc1OC | -5.3 | -7.4 | 5.3 | 1.0 | 0.5 | / | /

Compound activity (PubChem)
